This excerpt belongs to a sample that is enriched for hits.
ALR H2O2 inh – inhibitors of human sulfhydryl oxidase ALR. P55789. purified ALR, DTT oxidation, H2O2 HRP-luminol luminescence. inhibition, % (test concentration not listed). 3.8% of 290,000 active;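 active = mean replicate inhibition above about 79%, with every replicate also reaching it, limit read from the data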
Target sequence (P55789 whole entry, looked up): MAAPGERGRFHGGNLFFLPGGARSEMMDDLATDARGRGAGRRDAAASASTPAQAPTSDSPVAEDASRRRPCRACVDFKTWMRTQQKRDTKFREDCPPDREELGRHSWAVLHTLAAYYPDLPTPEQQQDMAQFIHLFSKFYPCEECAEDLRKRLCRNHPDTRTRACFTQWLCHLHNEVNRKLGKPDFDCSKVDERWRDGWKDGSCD
NPR2 activator – GC-B (human) receptor activation; P20594; HEK293-GC-B cells, CNP EC30, cGMP TR-FRET; 0% at EC30 CNP, 100% saturating CNP; activation, % at 10 µM; 0.11% of 370,000 active; AID 1920062;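 active = activation at 10 µM reaching about 35% in either raw or pattern-adjusted values, limit read from the data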
HDAC3 inhib – blocks human histone deacetylase 3; O15379; recombinant HDAC3, fluorogenic peptide/trypsin coupled, fluorescence; inhibition, % at 8.3 µM; 0.15% of 320,000 active; AID 2718; in the data active = inhibition above about 26%, passing the limit was not always enough
GC-A act – GC-A (human) enzyme activation | activation, % at 10 µM | 0.14% of 370,000 active | AID 1671463 | HEK293 GC-A cells, cGMP TR-FRET, EC30 ANP; 0% at EC30 ANP, 100% saturating ANP; in the data active = activation above about 40%
* = called active by the depositor; ? = inconclusive; . = no result given.

SMILES	ALR H2O2 inh	NPR2 activator	HDAC3 inhib	GC-A act
Cc1cc(C(=O)N2CCCC(N3CCN(c4cccc(Cl)c4)CC3)C2)no1 (stereo not given)	80*	-3	1	-2
Cc1cc(F)ccc1C(O)c1ncc(-c2ccc3ccccc3c2)[nH]1 (stereo not given)	.	3	.	0
COc1ccc(/C=N/NC(=O)c2ccccc2O)cc1Cn1cc(Cl)cn1	80*	2	0	0
O=C(CCNS(=O)(=O)c1ccccc1C(F)(F)F)N1CCN(S(=O)(=O)c2cccc(Cl)c2)CC1	0	-1	3	-1
Oc1ccc(N2CCN(C(c3cccs3)c3nnnn3CCc3ccccc3)CC2)cc1 (stereo not given)	96*	-21	19	-26
COc1ccc(C2Nc3ccccc3NC3=C2C(=O)CC(C)(C)C3)cc1OC (stereo not given)	73	1	7	-4
CCCCN1C(=O)C2Cc3c([nH]c4ccccc34)CN2C1=S (stereo not given)	89*	5	7	5
C[C@@H]1CN([C@H](C)CO)C(=O)CCCn2cc(nn2)CO[C@H]1CN(C)S(=O)(=O)c1ccc(F)cc1	.	-3	.	-1
CCC(C)N1CC(O)=C(c2nc3ccccc3[nH]2)C1=N (stereo not given)	82*	1	2	18
COC(=O)[C@]12C[C@H](CC(=O)N3CCN(C(=O)C4CC4)CC3)C(=O)N(Cc3ccc4c(c3)OCO4)C1=C[C@H](C(C)C)O[C@@H]2C1CC1	.	2	.	1
CCOC(=O)c1cnc2c(c(C)nn2-c2ccc(C)cc2)c1Cl	.	-11	.	60*
O=C(O)c1ccc(-n2c(O)c(C=C3N=c4ccccc4=N3)sc2=S)cc1	99*	-1	6	3
Cn1c(=O)n(Cc2ccccc2)c(=O)c2c1nc1n2CCCN1CCc1ccccc1	-35	43*	2	30
CCCn1c2ccc(C)cc2c2nnc(SCCN3CCOCC3)nc21	13	2	7	3
Fc1ccc(-n2c(CN3CCCCC3)n[nH]c2=S)cc1	87*	0	10	1
CCOc1cc(C2C(C#N)=C(N)Oc3n[nH]c(-c4ccccc4)c32)ccc1O (stereo not given)	97*	-15	7	-19
Cc1ccccc1Nc1n[nH]c(=S)s1	.	1	.	-5
CC(C)c1ccc(NC2CCCN(C(=O)c3cnsn3)C2)cc1 (stereo not given)	96*	0	-1	-2
CCN(CC(=O)Nc1cccc(OC)c1)c1ncnc2sc(C)c(C)c12	87*	-11	5	-16
Oc1ccc(/C=N/NC(=S)N2CCOCC2)cc1	99*	.	13	.
CCOC(=O)/C(=C/C=C1\Sc2ccccc2N1CC)C(C)=O	88*	.	23	.
COc1ccc(/C=N\NC(=O)c2cccc([N+](=O)[O-])c2)cc1Cn1cc([N+](=O)[O-])cn1	1	-6	7	2
CC(=O)N1CCN=C1SCc1ccc(Cl)cc1	98*	1	6	3
COc1ccc(-c2ccc(/C=C(\NC(=O)c3ccccc3)C(=O)N3CCOCC3)o2)cc1	98*	3	6	0
COC(=O)c1ccc(Cn2cnc3c(sc4nc(N5CCOCC5)c5c(c43)CCCC5)c2=O)o1	1	49*	4	41*
SMILES	ALR H2O2 inh	NPR2 activator	HDAC3 inhib	GC-A act
CCS(=O)(=O)N1CCN=C1SCc1cccnc1	98*	6	-5	-2
NC(=O)CSc1nnc(-c2ccc([N+](=O)[O-])cc2)o1	-11	0	-3	1
COc1ccc(O)c(/C=C(\C#N)C(=O)Nc2cccnc2)c1	98*	-8	7	2
CCOc1cc(C(=O)OC(C(=O)NC(=O)NC)c2ccccc2)ccc1OCC(=O)N1CCOCC1 (stereo not given)	-1	14	27*	12
CC1CN(C(=O)c2cccc(Oc3ccccc3)c2)CC(C)O1 (stereo not given)	-3	3	-9	-2
COc1cccc(CNc2ccc(F)c(Cl)c2)c1OC	?	1	4	-3
COCC(C)NCc1ccc(OC)c(Br)c1 (stereo not given)	-1	-9	-1	-1
C/C(=N\Nc1ccc([N+](=O)[O-])cc1)c1ccc(N)cc1	98*	-1	9	-2
COC(=O)[C@]12C[C@H](CC(=O)NCCC(C)C)C(=O)N(Cc3cccc4ccccc34)C1=C[C@H](C(C)C)O[C@@H]2C1CC1	.	0	.	-9
O=C(NC1CCCC1)C(=O)N(Cc1cccnc1)C(C(=O)NCC1CCCO1)c1ccco1 (stereo not given)	0	4	.	0
Nc1c(C(O)(C(F)(F)F)C(F)(F)F)cc(C(O)(C(F)(F)F)C(F)(F)F)c2ccccc12	-26	.	33*	.
O=C(Nc1nc2ccc(C(=O)N3CCCCC3)cc2s1)C1CCCCC1	9	-2	-8	-1
Cc1csc(Nc2ccc(C(=O)O)cc2)n1	.	-1	.	3
COc1ccccc1-n1cnnc1SCc1csc(-c2ccccc2)n1	-13	-10	3	5
CCOc1cc(-c2cc(-c3ccccc3)nc(N)c2C#N)ccc1O	95*	13	10	4
O=C(c1ccco1)c1coc2c1cc(O)c1ccccc12	-56	-1	3	4
CCOC(=O)c1c(C)oc2c1c1c(c3ccccc32)OCN(CCCC(=O)O)C1	91*	-3	-2	3
COc1ccc(C(=O)CSc2nn3c(=O)c(C(C)(C)C)nnc3s2)cc1	97*	-4	0	-6
CCCOCCOC(=O)c1[nH]c2c(c1C)C(=O)CC(c1cc(OC)ccc1OC)C2 (stereo not given)	1	-4	1	-4
O=C(NCc1ccccc1)c1cccc(COc2ccccc2Cl)c1	-2	4	4	7
CCC(C(=O)Nc1ccccc1N1CCCC1)c1cccc(Cl)c1 (stereo not given)	.	-14	.	-9
O=C(CCc1ccc(O)cc1)c1c(O)cc(O)cc1O[C@@H]1O[C@H](CO)[C@@H](O)[C@H](O)[C@H]1O	81*	1	-3	-1
O=C(c1nc[nH]c1C(=O)N1CCN(c2ccccc2)CC1)N1CCN(c2ccccc2)CC1	93*	5	-3	3
COc1ccc(CNC(=O)Cn2nc([N+](=O)[O-])c(Br)c2C)cc1OC	-7	1	13	-3
O=C(NCc1c(Cl)cccc1Oc1ccccc1)c1ccccc1	.	-2	3	5
Cc1ccc(S(=O)(=O)NC(=O)c2cc(C)n(-c3ccccc3)c2C)cc1	39	2	1	3

Assay outcomes deposited in PubChem by several laboratories.
